PTHR1 ag – qHTS for PTHR1 Agonists: Primary Screen; Parathyroid hormone/parathyroid hormone-related peptide receptor (Homo sapiens), Q03431; HEK293 GP2 PTHR1 cells, GloSensor cAMP luminescence, 1 h; Potency, µM (doses to about 115 µM), inactives show at the top dose activation, most hits filed as activators; 410,000 compounds, 0.075% hits; AID 743266, 2014; also: nearly all actives have a fitted effect of over 55% in size
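HEK-293-derived GP2 cells expressing PTHR1 and a GloSensor cAMP reporter, 3,000/well, plated overnight, given luciferin plus IBMX (each 0.5 mM as added) for 1 h at 37 °C, then compound for 1 h at 37 °C. Luminescence was read after 15 min at room temperature.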
RGS4 inhibitor – Inhibitors of Regulator of G Protein Signaling (RGS) 4: qHTS | Regulator of G-protein signaling 4 (Homo sapiens), P49798 | Transcreener GDP fluorescence polarization, RGS4-accelerated GTP hydrolysis | Potency, µM (top dose mostly 114 µM), without a hit: top-dose activity change, negative = inhibition, hits mostly inhibitors | 390,000 compounds, 0.039% hits | AID 504845, 2011; also: % is scaled to controls: 0 for no effect and ±100 for the full control effect; nearly all actives have a fitted effect of over 75% in size
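MLSMR compounds (23 nl, pin-transferred) preincubated 10 min at room temperature with a 500nM (2x) first reagent, then RGS4 at 900nM (2x) plus Transcreener GDP mix added; fluorescence polarization (620/688 nm) read before and after 90 min at 30 °C.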
KAT2A inh – qHTS Assay for Inhibitors of GCN5L2 | GCN5L2 HAT assay, ThioGlo1 CoA-SH fluorescence | 390,000 compounds, 0.21% hits | Potency, µM (titrated, usually from 58.9 µM), for the others: at the highest dose activity change, negative = inhibition, usual class: inhibitors; also: % is scaled to controls: 0 for no effect and ±100 for the full control effect
Target sequence (Q92830 whole entry, looked up): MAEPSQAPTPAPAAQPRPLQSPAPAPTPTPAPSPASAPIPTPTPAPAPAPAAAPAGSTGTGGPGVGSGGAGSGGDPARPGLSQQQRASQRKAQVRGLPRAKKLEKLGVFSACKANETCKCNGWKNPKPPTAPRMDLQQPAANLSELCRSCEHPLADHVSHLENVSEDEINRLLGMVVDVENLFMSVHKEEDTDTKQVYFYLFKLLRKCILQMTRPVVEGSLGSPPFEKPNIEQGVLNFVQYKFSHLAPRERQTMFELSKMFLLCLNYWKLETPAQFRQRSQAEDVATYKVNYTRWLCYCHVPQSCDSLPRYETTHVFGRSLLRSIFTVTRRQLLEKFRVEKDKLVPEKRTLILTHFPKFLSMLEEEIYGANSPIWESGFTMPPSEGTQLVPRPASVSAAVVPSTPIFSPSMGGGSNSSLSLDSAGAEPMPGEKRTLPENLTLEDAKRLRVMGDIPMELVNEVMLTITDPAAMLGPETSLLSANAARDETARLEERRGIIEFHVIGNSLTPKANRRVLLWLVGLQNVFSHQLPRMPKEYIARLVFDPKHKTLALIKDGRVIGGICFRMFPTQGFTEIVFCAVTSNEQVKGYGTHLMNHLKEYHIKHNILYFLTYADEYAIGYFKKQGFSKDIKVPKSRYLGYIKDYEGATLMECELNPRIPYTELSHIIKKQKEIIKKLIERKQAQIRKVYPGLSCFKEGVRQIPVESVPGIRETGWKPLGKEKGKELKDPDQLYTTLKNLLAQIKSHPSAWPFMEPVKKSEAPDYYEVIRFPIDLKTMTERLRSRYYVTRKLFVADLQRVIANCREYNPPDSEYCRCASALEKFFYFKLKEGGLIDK
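Enzyme at 20nM final was mixed with library compounds for 15 min at room temperature. Peptide H3(1-25) at 75uM, acetyl-CoA at 70uM and ThioGlo1 at 50uM were then added. Plates were read immediately and after 20 min (Ex340nm/Em540nm).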
GLP1R ag – qHTS of GLP-1 Receptor Agonists; Glucagon-like peptide 1 receptor (Homo sapiens), P43220; HEK293 GLP-1R CRE-luciferase, luminescence, 4-6 h; cells express a hypersensitive GLP-1R form; Potency, µM (top dose mostly 45.6 µM), without a hit: top-dose activation, hits mostly activators; 380,000 compounds, 0.007% hits; AID 624172, 2012; also: % of control where 0% means no effect
GLP-1R inv ag – qHTS of GLP-1 Receptor Inverse Agonists (Inhibition Mode); Glucagon-like peptide 1 receptor (Homo sapiens), P43220; HEK293 GLP-1R CRE-luciferase, luminescence, 24 h; GLP-1R form is constitutively active; Potency, µM (highest dose often 38.3 µM), for inactives: at the top dose activity change, negative = inhibition, hits mostly inhibitors; 410,000 compounds, 1.6% hits; AID 624417, 2012; also: % is scaled to controls: 0 for no effect and ±100 for the full control effect; nearly all actives have a fitted effect of over 55% in size
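Using stably transfected HEK293 (constitutively active GLP-1R, cAMP-luciferase reporter), compounds were incubated 24 hr and luciferase measured by luminescence.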
GLP1R cytotox – qHTS of GLP-1 Receptor Inverse Agonists: Cytotox Screen | HEK293 cAMP-luciferase reporter cells, luminescence, 24 h | Potency, µM (highest dose often 38.3 µM), for the others: top-dose activity change, negative = inhibition, most hits filed as inhibitors | 410,000 compounds, 0.13% hits;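 also: loss of luciferase light is scored as toxicity; % is scaled to controls: 0 for no effect and ±100 for the full control effect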
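To flag toxic compounds, the library was rerun on cells for 24 hr at 37 deg C and 5% CO2. Viability-linked luminescence was captured 12 min after adding luciferase detection reagent.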
Numbers without * were called inactive; [ ] = dose if it differs, or a comment. Shown are actives, neighbours in structure and some others; about 1.8% of the full set was active somewhere. Calls follow the shape of the dose curve; as a rule, active = well fitted curve in the direction sought with a large enough effect; inconclusive = small, poorly fitted or top-dose-only effect, or another doubt; inactive = no such curve, though single readings can be large; an effect the other way counts as inactive or inconclusive. Potency is read from the fitted curve at half-maximal effect.

Screening Cc1cccc(NC(=O)C2CCCN(c3ncnc4c3nc3n4CCCCC3)C2)n1 (stereo not given) returned PTHR1 ag -15.8%, RGS4 inhibitor 6.5%, KAT2A inh inconclusive, GLP1R ag -0.9%, GLP-1R inv ag -7.4% and GLP1R cytotox 3.6%.
Screening COc1ccc(C(=O)c2c(C(F)(F)F)oc3c2C(=O)c2ccccc2C3=O)cc1 returned PTHR1 ag -1.8%, RGS4 inhibitor 15.8%, KAT2A inh -9.5%, GLP1R ag -33.6%, GLP-1R inv ag 7.08µM* and GLP1R cytotox -17.5%.
Screening CCCCN(CC)CCNC(=O)c1cn(-c2ccc(Cl)cc2)c(=O)c2ccccc12 returned PTHR1 ag inactive, RGS4 inhibitor -37.3%, KAT2A inh 0.7%, GLP1R ag 7.0%, GLP-1R inv ag 10µM* and GLP1R cytotox -29.2%.
`COc1ccc(-c2nc(NC(=O)c3[nH]c(C)c(C(C)=O)c3C)sc2C)cc1` gave PTHR1 ag -20.2%, RGS4 inhibitor -35.2%, KAT2A inh -13.8%, GLP1R ag 6.7%, GLP-1R inv ag 12.6µM* and GLP1R cytotox -1.6%.
Screening COc1ccc(C(O)c2ncc(-c3cccc4ccccc34)[nH]2)cc1F (stereo not given) returned PTHR1 ag inactive, GLP1R ag 3.7%, GLP-1R inv ag inconclusive and GLP1R cytotox -11.8%.
For CN(C)S(=O)(=O)c1cccc(NC(=S)NC2CCCCC2)c1 the results were PTHR1 ag -5.1%, RGS4 inhibitor -26.3%, KAT2A inh -0.3%, GLP1R ag 4.1%, GLP-1R inv ag 11.2µM* and GLP1R cytotox -6.0%.
For O=C(Nc1cccc(Cl)c1)Nc1cccc(Cl)c1 the results were PTHR1 ag -26.2%[57.5 µM], RGS4 inhibitor 17.9%, KAT2A inh -3.6%, GLP1R ag 5.6%, GLP-1R inv ag inconclusive and GLP1R cytotox 14.6%.
`CCN(CC)S(=O)(=O)c1cccc(NC(=O)CCNC(=O)NC23CC4CC(CC(C4)C2)C3)c1` gave PTHR1 ag -7.8%, RGS4 inhibitor -26.7%, KAT2A inh -9.5%, GLP1R ag 2.9%, GLP-1R inv ag 10µM* and GLP1R cytotox 11.3%.
`CN(C(=O)CSc1nc2ccc(NC(=O)COc3ccc(F)cc3)cc2s1)c1ccccc1` gave PTHR1 ag -22.3%, RGS4 inhibitor 14.7%, KAT2A inh -21.5%, GLP-1R inv ag 11.2µM* and GLP1R cytotox inconclusive.
`CCC(/C=C1\Sc2ccc(OC)cc2N1CCO)=C\c1sc2ccc(OC)cc2[n+]1CCO` gave PTHR1 ag inactive, RGS4 inhibitor inconclusive, KAT2A inh inconclusive, GLP1R ag 3.0%, GLP-1R inv ag 10µM* and GLP1R cytotox -18.3%.
`CCn1ncc(CN2CCC(C(=O)Nc3cccc(-c4cccc(F)c4)c3)CC2)c1C` gave PTHR1 ag -1.0%, RGS4 inhibitor 15.0%, KAT2A inh 1.7%, GLP1R ag -3.3%, GLP-1R inv ag 4.6% and GLP1R cytotox 5.3%.
For C/C(CC(=O)Nc1ccc(Cl)c(Cl)c1)=N\NC(N)=S the results were PTHR1 ag inactive, RGS4 inhibitor inconclusive, KAT2A inh -19.0%, GLP1R ag -5.9%, GLP-1R inv ag 11.2µM* and GLP1R cytotox inconclusive.
For CCc1c(C)c2cc(Cl)c(O)c(CN3CCCC3)c2oc1=O the results were PTHR1 ag inactive, RGS4 inhibitor -4.6%[56.9 µM], KAT2A inh inconclusive, GLP1R ag 5.0%, GLP-1R inv ag 30.5% and GLP1R cytotox inactive.
For COc1ccc(C)cc1NC(=O)C1CCN(S(C)(=O)=O)CC1 the results were PTHR1 ag -34.5%, RGS4 inhibitor 3.7%, KAT2A inh -13.8%, GLP1R ag 0.3%, GLP-1R inv ag 19.3% and GLP1R cytotox 3.1%.
Screening CCS(=O)(=O)c1oc(-c2ccc(F)cc2)nc1S(=O)(=O)c1ccc(Br)cc1 returned PTHR1 ag -30.7%, RGS4 inhibitor inconclusive, KAT2A inh -11.1%, GLP-1R inv ag -7.1% and GLP1R cytotox -2.8%.
Screening Cc1onc(-c2ccccc2Cl)c1C(=O)OCC(=O)N1CCCc2ccccc21 returned PTHR1 ag -7.8%, RGS4 inhibitor -10.9%, KAT2A inh -5.9%, GLP1R ag 5.3%, GLP-1R inv ag 10µM* and GLP1R cytotox -22.7%.
For Cc1ccc(C(=O)NCCNc2ccc([N+](=O)[O-])cc2C(F)(F)F)cc1 the results were PTHR1 ag -4.3%, RGS4 inhibitor -14.7%, KAT2A inh -9.5%, GLP1R ag 1.6%, GLP-1R inv ag 10µM* and GLP1R cytotox inconclusive.
Screening CC(C)(C)Cc1c(-c2ccc(Cl)cc2)nc2ccc(Cl)cn12 returned PTHR1 ag -52.2%, GLP1R ag -1.9%, GLP-1R inv ag inconclusive and GLP1R cytotox 0.3%.
Screening CC(C)CCN1CCC[C@]2(N[C@H](c3ccc(C(F)(F)F)cc3)[C@@H]3C(=O)N(Cc4ccccc4)C(=O)[C@@H]32)C1=O returned PTHR1 ag -28.3%, GLP1R ag 2.6%, GLP-1R inv ag inconclusive and GLP1R cytotox 13.2%.
For CCCCN(C)C(=O)c1nc2ccccn2c1CN1CCC[C@H]1CO the results were PTHR1 ag inactive, RGS4 inhibitor -9.3%, KAT2A inh -4.7%, GLP1R ag 8.9%, GLP-1R inv ag 18.2% and GLP1R cytotox -13.3%.
Screening O=C(NCCCN1CCOCC1)c1ccc(Sc2ccccc2Cl)c([N+](=O)[O-])c1 returned PTHR1 ag inactive, RGS4 inhibitor -28.9%, KAT2A inh -4.1%, GLP1R ag 0.0%, GLP-1R inv ag 3.55µM* and GLP1R cytotox -11.4%.
Screening COc1cc(NC(=S)N2CCC(C(O)(c3ccccc3)c3ccccc3)CC2)cc(OC)c1 returned PTHR1 ag -2.8%, RGS4 inhibitor -8.9%, KAT2A inh -7.5%, GLP1R ag -4.9%, GLP-1R inv ag 10µM* and GLP1R cytotox 3.9%.
